Assay outcomes deposited in PubChem BioAssay by National Center for Advancing Translational Sciences (NCATS).
Pf growth 96h: Primary qHTS for delayed death inhibitors of the malarial parasite plastid, 96 hour incubation; 6.9% of 320,000 active; P. falciparum luciferase reporter growth, 96 h; AID 504834, 2011; Potency, µM (top dose mostly 28.7 µM), inactives show at the highest dose activity change, negative = inhibition, most hits filed as inhibitors; also: potency is read from the fitted curve at half-maximal effect
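96 h incubation, 37 C, 5% CO2, of luciferase-reporter P. falciparum-infected RBCs (2% hematocrit, 0.05% parasitemia final) with test compounds; endpoint luminescence.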
HCV inhibitor: qHTS Assay for Inhibitors of Hepatitis C Virus (HCV); Potency, µM (series often up to 41.8 µM), for inactives: at the top dose activity change, negative = inhibition, hits mostly inhibitors; Huh7.5.1 HCVcc-Cre infection, luciferase reporter, 44 h; AID 651820, 2012; 3.4% of 340,000 active; also: potency is read from the fitted curve at half-maximal effect
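Infectious HCV cell culture screen: compound-treated cells (1,000/well, pre-plated 4 h) are infected with HCVcc-Cre at roughly 0.5 moi and grown 44 h. Infection is quantified by luciferase signal after 15 min substrate incubation at room temperature.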
HCMV antiviral: qHTS Assay for inhibitors of the human cytomegalovirus (HCMV) | activity change, negative = inhibition, % at 57.5 µM | 4.5% of 410,000 active | HFF cells, HCMV-luciferase reporter, 72 h; stronger effect = lower value; in the data active = activity change below about -60%; inconclusive = no clear call, values can overlap the other calls; inactive = above about -39%
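Human foreskin fibroblasts infected with luciferase-reporter HCMV at MOI 1 PFU/cell, compounds at two doses. Luciferase measured 72 h post infection; normalized to buffer-only basal and Salinomycin (10uM) controls.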
Pf growth 48h: Primary qHTS for delayed death inhibitors of the malarial parasite plastid, 48 hour incubation | Potency, µM (highest dose often 28.7 µM), for the others: at the top dose activity change, negative = inhibition, most hits filed as inhibitors | P. falciparum luciferase growth in erythrocytes, 48 h | 5.9% of 310,000 active | AID 504832, 2011; also: potency is read from the fitted curve at half-maximal effect
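Compounds are pin-transferred into medium, infected erythrocytes (2% hematocrit, 0.1% parasitemia final) are added, and plates sit one parasite generation at 37 C in 5% CO2. Detection reagent is then added and luminescence measured.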
MARV entry inh: qHTS for inhibitors of binding or entry into cells for Marburg Virus; 1.8% of 300,000 active; Potency, µM (series often up to 37.8 µM), inactives show at the highest dose activity change, negative = inhibition, hits mostly inhibitors; AID 540276, 2011; Marburg virus pseudotyped entry inhibition, cell reporter; calls by dose curve; tested in HEK293 cells; also: potency is read from the fitted curve at half-maximal effect
LASV entry inh: qHTS for Inhibitors of binding or entry into cells for Lassa Virus. Lassa virus pseudotype entry inhibition, cell reporter. Potency, µM (titrated, usually from 37.9 µM), without a hit: at the highest dose activity change, negative = inhibition, actives largely listed as inhibitors. 1.2% of 300,000 active. AID 540256, 2011; calls by dose curve; tested in HEK293 cells; also: potency is read from the fitted curve at half-maximal effect; nearly all actives have a fitted effect of over 50% in size
Starred values were filed as active, the others as inactive; ? = inconclusive; . = not tested or not shown; [ ] = another dose, or the depositor's remark. An excerpt weighted towards active compounds, which were near 14% of everything screened. Unless noted, calls follow the shape of the dose curve; as a rule, active = well fitted inhibition curve with a large enough effect; inconclusive = small, poorly fitted or top-dose-only effect, or another doubt; inactive = no such curve, though single readings can be large or run the other way. % is scaled to controls: 0 for no effect and ±100 for the full control effect.

SMILES | Pf growth 96h | HCV inhibitor | HCMV antiviral | Pf growth 48h | MARV entry inh | LASV entry inh
c1ccc2c(c1)OCc1nccn1-2 | . | . | 1.3 | . | . | .
O=C(Nc1ccc(N2CCCC2)c(Cl)c1)c1ccc(Br)o1 | 4.65µM* | ? | 21.0 | 4.65µM* | ? | ?
Cc1c(C(=O)Nc2c(F)cccc2F)sc2ncn(Cc3ccccc3F)c(=O)c12 | . | . | -23.5 | . | . | -9.7%[46.1 µM]
COCCC(=O)Nc1ccc2c(c1)CN(C(=O)CCSC)CC2 | -1.0% | 6.2% | -27.1 | 15.3% | -5.5%[46.1 µM] | 2.2%
O=C(Nc1nc2ccccc2[nH]1)c1ccccc1F | 10.4µM* | -17.5% | -79.3* | ? | 0.316µM* | 0.282µM*
CCn1nnc2cc(C(=O)Nc3ccc(OC)cc3)ccc21 | . | . | 23.1 | . | . | 14.4%[46.1 µM]
Cc1nnsc1C(=O)N/N=C/c1ccc2ccccc2c1O | 3.29µM* | ? | -99.6* | 2.62µM* | ? | ?
CC1=NN(c2ccccc2)C(=O)/C1=C/c1cn(C)c2ccccc12 | 7.38µM* | -11.0% | -11.7 | ? | 4.7%[46.1 µM] | 11.7%
CC(C)Cc1ccc(S(=O)(=O)Nc2cc3c(cc2N2CCOCC2)n(C)c(=O)c(=O)n3C)cc1 | . | . | 24.8 | . | . | 0.9%[46.1 µM]
CC(C)=CCCC(C)=CCN1C(=O)[C@]2(O[C@H](COc3ccccc3)CC3=CCCC32)c2c(Br)cccc21 (stereo partly drawn) | . | . | . | . | -3.0%[14.2 µM] | .
Clc1ccccc1C1Nc2cccc3cccc(c23)N1 | -15.3% | -2.3% | -4.2 | ? | . | .
Cn1c(C(=O)Nc2ccc3c(c2)OCCO3)cc2sccc21 | 0.0% | . | 126.6 | 130.5% | -6.1% | 47.2%[14.3 µM]
COc1cccc(C(c2nnnn2Cc2ccco2)N2CCN(c3cccc(C)c3C)CC2)c1OC (stereo not drawn) | 7.8% | 11.2µM* | -3.7 | 9.28µM* | ? | ?
Cc1cccc2nc(Cn3c(=O)n(-c4ccccc4)c(=O)c4c5c(sc43)CCC5)cc(=O)n12 | . | . | -4.8 | . | 2.3%[46.1 µM] | 18.6%[46.1 µM]
CCOC(=O)C1CCN(C(=O)Nc2ccc3nc(-c4ccco4)c(-c4ccco4)nc3c2)CC1 | ? | ? | . | 10.4µM* | ? | -2.8%
Cc1ccc(C(=O)NC2=NCCS2)cc1 | 157.9% | . | 93.6 | 105.6% | -1.1% | .
O=C(/C=C/c1ccc(Cl)c([N+](=O)[O-])c1)Nc1cccc(NC(=O)c2ccco2)c1 | ? | -25.6% | 21.1 | 11.7µM* | ? | ?
CCc1nc(N2CCCCC2C)c2oc3ccccc3c2n1 (stereo not drawn) | ? | ? | -25.5 | ? | 18.3µM* | ?
Cc1ccc(C(=O)N2C(=O)C(c3ccccc3)Oc3ccccc32)cc1 (stereo not drawn) | 26.5% | -26.7% | -31.6 | 12.0% | 7.94µM* | ?
Cc1cc(C)nc(SCC(=O)Nc2ccnc3ccccc23)n1 | 139.5% | 1.78µM* | -88.9* | 21.4%[5.75 µM] | ? | ?
NC(=O)c1ncn([C@@H]2O[C@H](CNCc3c(OCc4ccccc4F)ccc4ccccc34)[C@@H](O)[C@H]2O)n1 | . | 9.1% | -2.2 | . | . | .
O=C(/C=C/Nc1ccc(Br)cc1F)c1ccccc1 | 42.8% | 6.3% | -4.1 | 169.8% | 1.26µM* | 1.58µM*
Cc1ccc2c(COC(=O)CC3Sc4ccccc4NC3=O)cc(=O)oc2c1C (stereo not drawn) | 42.4% | 13.1% | -1.0 | 40.7% | ? | -5.9%
COC(=O)c1[nH]c2cc(OC)ccc2c1NC(=O)CCN1CCCCC1 | 25.4% | -7.1% | -35.8 | -6.2% | 2.6%[46.1 µM] | 0.1%
CCOC(=O)C1CCN(S(=O)(=O)c2ccc3[nH]c4c(c3c2)CCCC4)CC1 | 10.4µM* | -29.5% | 2.8 | -17.0% | 15.7%[46.1 µM] | ?
SMILES | Pf growth 96h | HCV inhibitor | HCMV antiviral | Pf growth 48h | MARV entry inh | LASV entry inh
COc1ccc(CN2CCNC(=O)C2CC(=O)NC2CCCCC2)c(OC)c1 (stereo not drawn) | 9.28µM* | 13.9% | 18.8 | -16.8% | 8.4% | 2.1%
Cc1cc(-c2ccc(S(=O)(=O)N3CCN(c4ccc(Cl)cc4)CC3)s2)on1 | . | . | 0.0 | . | . | 2.5%[46.1 µM]
O=S(=O)(c1cccs1)N1CCC2(CC1)OCCO2 | 13.1µM* | 7.0% | -30.8 | ? | 6.6%[46.1 µM] | 25.4%[46.1 µM]
COc1ccccc1NC(=O)C(Sc1ccccc1)c1ccccc1 (stereo not drawn) | ? | -11.4% | 33.5 | ? | -16.3% | ?
CS(=O)(=O)N1CCCC(C(=O)NCc2cccs2)C1 (stereo not drawn) | 5.86µM* | 9.0% | -21.7 | -4.1% | 10.8% | ?
CCOc1ccc(NS(=O)(=O)c2ccc(-c3cc(C)no3)s2)cc1 | . | . | 0.0 | . | . | ?
O=C(CN(Cc1ccco1)C(=O)Cn1nnc(-c2cccs2)n1)NCc1ccccc1 | ? | -23.9% | -20.1 | -28.0% | -1.6% | -3.4%
CCCN(C)C1CN(Cc2cn(Cc3ccc(C)cc3)nn2)S(=O)(=O)C1 (stereo not drawn) | . | . | 24.1 | . | . | .
Cc1cc2c(s1)c1c(C)nn(Cc3ccc(F)cc3)c(=O)c1n2C | 13.7% | . | . | -0.1% | . | .
COc1ccc(CC(=O)Nc2cccc(S(=O)(=O)N3CCCC3)c2)cc1OC | ? | 4.47µM* | -85.4* | ? | . | .
CCOC(=O)c1noc2ncnc(N3CCC(C)CC3)c12 | . | . | -9.6 | . | . | -0.3%[46.1 µM]
Cc1ccccc1C(=O)NCc1ccc2c(c1)CCN2C(=O)c1ccccc1 | . | . | -30.8 | . | . | -29.9%[46.1 µM]
COC(=O)c1cc(NC(=O)c2nn(C)c3c2COc2ccccc2-3)cc(C(=O)OC)c1 | . | . | ? | . | -0.4%[46.1 µM] | -1.0%[46.1 µM]
CC1=NOC(=O)/C1=C\c1ccc(-c2cc(Cl)ccc2Cl)o1 | 43.9% | ? | -103.5* | . | 9.4% | 22.1%
Cc1ccc2c(c1)S/C(=C/c1ccc[n+](CCO)c1)N2C | 4.3% | 1.58µM* | -95.1* | ? | ? | .
Cc1ccc(S(=O)(=O)c2nc(S(=O)(=O)c3ccccc3)sc2N2CCN(C)CC2)cc1 | ? | -9.9% | -99.2* | ? | . | .
